Results on 1 sequence are retold here after PMC7862700, “An all-to-all approach to the identification of sequence-specific readers for epigenetic DNA modifications on cytosine”.

What all share (experiment): DAPPL (digital affinity profiling via proximity ligation, sequencing); 10 mM Tris-HCl pH 7.5, 50 mM NaCl, 1 mM DTT, 4% glycerol, room temperature, 30 min; GST-TFs on glutathione beads, 16-mer random dsDNA library, 0.1% formaldehyde crosslink after washing; high values mean tight binding
In one assay the target is T1, FLI1 (Homo sapiens, UniProt Q01543 1-452).
T1 sequence: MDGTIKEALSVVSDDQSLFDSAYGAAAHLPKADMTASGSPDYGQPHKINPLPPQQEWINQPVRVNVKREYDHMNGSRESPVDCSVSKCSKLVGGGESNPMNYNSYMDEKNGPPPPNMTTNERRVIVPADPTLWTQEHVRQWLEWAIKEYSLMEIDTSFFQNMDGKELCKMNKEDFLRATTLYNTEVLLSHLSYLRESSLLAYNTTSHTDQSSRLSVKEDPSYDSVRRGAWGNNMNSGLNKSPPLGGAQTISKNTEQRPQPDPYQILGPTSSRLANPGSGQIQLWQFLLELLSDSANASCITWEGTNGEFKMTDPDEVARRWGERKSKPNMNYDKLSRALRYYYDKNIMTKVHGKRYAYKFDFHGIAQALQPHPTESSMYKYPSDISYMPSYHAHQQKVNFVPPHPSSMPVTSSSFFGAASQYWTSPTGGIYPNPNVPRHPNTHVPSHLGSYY
The following applies: protein: recombinant; tags: N-terminal GST; dsDNA, one strand shown. The essentials: (§1)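 Sequencing on an Illumina NextSeq500 followed washing, crosslinking with 0.1% formaldehyde, proximity ligation (BsaI/T4 ligase, 1 h, 37 °C) and PCR amplification of pools that had been incubated for 30 min at room temperature with 200 nmole of a random double-stranded 16-mer DNA library in Tris/NaCl/DTT/glycerol buffer. Each pool held DNA-barcoded human transcription factors, expressed in yeast as GST fusions and captured on glutathione beads, plus a tag-only sample. Binding signal is a hexamer's read frequency for a factor divided by its frequency in the tag-only sample.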

For the next assay, the target named is T2, ELK1 (Homo sapiens, UniProt P19419 1-428).
T2 sequence: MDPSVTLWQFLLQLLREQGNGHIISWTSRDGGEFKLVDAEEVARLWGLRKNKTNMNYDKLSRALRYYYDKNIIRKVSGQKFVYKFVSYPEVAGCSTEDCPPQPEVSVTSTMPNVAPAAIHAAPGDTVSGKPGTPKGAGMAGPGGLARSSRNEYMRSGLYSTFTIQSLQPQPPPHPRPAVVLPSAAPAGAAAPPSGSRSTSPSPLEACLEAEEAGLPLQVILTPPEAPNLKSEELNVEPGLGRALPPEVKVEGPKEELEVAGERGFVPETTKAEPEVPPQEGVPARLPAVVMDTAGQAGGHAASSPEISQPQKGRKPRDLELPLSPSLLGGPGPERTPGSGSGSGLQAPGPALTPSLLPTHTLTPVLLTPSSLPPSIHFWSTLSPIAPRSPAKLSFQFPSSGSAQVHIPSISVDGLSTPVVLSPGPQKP
The following applies: protein: recombinant; tags: N-terminal GST; dsDNA, one strand shown. The essentials: as §1

Another assay has as its target T3, GABPA (Homo sapiens, UniProt Q06546 1-454).
T3 sequence: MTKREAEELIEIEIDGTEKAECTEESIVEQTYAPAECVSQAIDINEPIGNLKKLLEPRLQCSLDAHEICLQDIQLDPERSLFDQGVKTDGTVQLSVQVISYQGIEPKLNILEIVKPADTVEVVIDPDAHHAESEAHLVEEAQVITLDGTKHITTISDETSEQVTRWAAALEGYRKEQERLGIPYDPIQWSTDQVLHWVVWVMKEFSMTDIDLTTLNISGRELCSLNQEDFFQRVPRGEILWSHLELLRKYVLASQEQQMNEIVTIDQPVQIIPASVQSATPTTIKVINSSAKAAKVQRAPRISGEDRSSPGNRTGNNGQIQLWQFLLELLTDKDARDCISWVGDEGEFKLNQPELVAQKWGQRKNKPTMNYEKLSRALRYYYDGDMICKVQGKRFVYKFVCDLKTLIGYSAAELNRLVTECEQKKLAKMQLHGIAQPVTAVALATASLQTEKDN
The note with it: protein: recombinant; tags: N-terminal GST; dsDNA, one strand shown. The essentials: as §1

Another assay concerns the target T4, ERG (Homo sapiens, UniProt P11308 1-479).
T4 sequence: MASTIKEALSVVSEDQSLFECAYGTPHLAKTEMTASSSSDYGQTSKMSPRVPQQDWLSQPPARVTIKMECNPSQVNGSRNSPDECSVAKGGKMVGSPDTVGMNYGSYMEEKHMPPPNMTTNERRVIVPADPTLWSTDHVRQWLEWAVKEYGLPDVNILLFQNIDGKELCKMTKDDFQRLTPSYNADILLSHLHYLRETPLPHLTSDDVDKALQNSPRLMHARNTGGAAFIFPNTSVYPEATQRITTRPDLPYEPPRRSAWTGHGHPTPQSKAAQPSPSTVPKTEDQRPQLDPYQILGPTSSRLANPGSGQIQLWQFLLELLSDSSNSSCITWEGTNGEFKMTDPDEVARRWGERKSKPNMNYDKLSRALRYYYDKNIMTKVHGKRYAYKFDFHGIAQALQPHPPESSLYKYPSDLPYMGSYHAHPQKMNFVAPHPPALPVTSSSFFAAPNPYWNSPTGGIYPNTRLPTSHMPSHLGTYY
The following applies: protein: recombinant; tags: N-terminal GST; dsDNA, one strand shown. Summed up:
as §1

For a further assay, the target named is ELF1 (Homo sapiens, UniProt P32519 1-619). The following applies: protein: recombinant; tags: N-terminal GST; dsDNA, one strand shown. The essentials:
as §1

The next assay deals with T5, EHF (Homo sapiens, UniProt Q9NZC4 1-300).
T5 sequence: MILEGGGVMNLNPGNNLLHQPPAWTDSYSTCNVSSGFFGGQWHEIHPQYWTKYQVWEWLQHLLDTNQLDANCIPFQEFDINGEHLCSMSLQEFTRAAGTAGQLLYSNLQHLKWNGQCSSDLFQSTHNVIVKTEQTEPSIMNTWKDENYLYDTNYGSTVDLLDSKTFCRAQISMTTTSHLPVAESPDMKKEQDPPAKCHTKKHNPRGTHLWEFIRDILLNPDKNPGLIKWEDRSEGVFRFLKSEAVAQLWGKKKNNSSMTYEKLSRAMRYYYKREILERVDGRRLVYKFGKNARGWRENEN
The following applies: protein: recombinant; tags: N-terminal GST; dsDNA, one strand shown. Summed up:
as §1

In another assay the target is SPI1 (Homo sapiens, UniProt P17947 1-270). The note with it: protein: recombinant; tags: N-terminal GST; dsDNA, one strand shown. Summed up: as §1
For another assay, the target named is SPIB (Homo sapiens, UniProt Q01892 1-262). The following applies: protein: recombinant; tags: N-terminal GST; dsDNA, one strand shown. Summed up: as §1
Sequence of SPIB (Q01892 whole entry): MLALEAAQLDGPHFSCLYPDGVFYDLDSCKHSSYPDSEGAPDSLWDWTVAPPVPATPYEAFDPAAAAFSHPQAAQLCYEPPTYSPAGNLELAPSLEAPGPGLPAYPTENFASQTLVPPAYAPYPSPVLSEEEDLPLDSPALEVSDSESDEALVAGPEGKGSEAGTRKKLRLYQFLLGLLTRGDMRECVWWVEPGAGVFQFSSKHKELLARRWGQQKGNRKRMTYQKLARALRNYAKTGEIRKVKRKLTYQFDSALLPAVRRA
The next assay addresses T6, ELK3 (Homo sapiens, UniProt P41970 1-407).
T6 sequence: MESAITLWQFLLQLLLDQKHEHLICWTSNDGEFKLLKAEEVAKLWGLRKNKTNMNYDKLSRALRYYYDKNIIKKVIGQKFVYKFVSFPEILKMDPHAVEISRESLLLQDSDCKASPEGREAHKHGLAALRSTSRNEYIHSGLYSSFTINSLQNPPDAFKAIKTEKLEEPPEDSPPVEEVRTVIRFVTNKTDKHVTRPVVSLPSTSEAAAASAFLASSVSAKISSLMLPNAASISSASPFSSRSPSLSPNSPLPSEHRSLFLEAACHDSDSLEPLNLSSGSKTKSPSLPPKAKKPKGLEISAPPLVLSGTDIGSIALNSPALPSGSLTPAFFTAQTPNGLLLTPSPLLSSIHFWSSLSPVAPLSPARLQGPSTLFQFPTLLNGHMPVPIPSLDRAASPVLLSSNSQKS
The following applies: protein: recombinant; tags: N-terminal GST; dsDNA, one strand shown. Summed up: as §1

For the next assay, the target named is T7, FEV (Homo sapiens, UniProt Q99581 1-238).
T7 sequence: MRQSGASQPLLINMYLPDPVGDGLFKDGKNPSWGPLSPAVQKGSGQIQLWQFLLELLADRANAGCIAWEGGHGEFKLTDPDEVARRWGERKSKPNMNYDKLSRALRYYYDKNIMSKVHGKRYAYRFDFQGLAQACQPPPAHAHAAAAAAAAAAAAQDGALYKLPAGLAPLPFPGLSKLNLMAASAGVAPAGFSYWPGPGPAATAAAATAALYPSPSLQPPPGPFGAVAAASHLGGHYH
The note with it: protein: recombinant; tags: N-terminal GST; dsDNA, one strand shown. The essentials: as §1

In the next assay the target is ETV5 (Homo sapiens, UniProt P41161 1-510). The following applies: protein: recombinant; tags: N-terminal GST; dsDNA, one strand shown. The essentials:
as §1

The target in the next assay is HSF1 (Homo sapiens, UniProt Q00613 1-529). The note with it: protein: recombinant; tags: N-terminal GST; chain copies: 3; dsDNA, one strand shown. Summed up: as §1
Sequence of HSF1 (Q00613 whole entry): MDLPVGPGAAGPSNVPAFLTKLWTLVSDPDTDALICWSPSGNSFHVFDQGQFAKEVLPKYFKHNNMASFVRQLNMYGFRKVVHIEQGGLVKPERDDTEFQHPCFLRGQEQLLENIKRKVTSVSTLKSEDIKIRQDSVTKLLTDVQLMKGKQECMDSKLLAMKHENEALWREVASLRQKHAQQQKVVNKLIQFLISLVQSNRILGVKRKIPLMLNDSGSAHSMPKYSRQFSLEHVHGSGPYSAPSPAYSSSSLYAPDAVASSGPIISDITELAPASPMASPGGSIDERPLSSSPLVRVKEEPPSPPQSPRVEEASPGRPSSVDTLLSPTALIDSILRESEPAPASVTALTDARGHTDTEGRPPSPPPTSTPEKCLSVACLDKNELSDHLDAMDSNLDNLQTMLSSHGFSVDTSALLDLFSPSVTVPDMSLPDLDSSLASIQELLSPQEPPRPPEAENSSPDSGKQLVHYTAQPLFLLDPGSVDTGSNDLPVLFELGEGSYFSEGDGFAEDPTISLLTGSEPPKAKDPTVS
For a further assay, the target named is T8, SPIC (Homo sapiens, UniProt Q8N5J4 1-248).
T8 sequence: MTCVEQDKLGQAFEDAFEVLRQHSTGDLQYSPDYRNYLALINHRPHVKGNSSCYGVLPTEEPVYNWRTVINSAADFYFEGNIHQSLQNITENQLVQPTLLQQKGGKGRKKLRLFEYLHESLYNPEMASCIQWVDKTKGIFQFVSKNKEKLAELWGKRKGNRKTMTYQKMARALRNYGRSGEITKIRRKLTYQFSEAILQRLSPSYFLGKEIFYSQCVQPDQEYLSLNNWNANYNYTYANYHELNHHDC
The following applies: protein: recombinant; tags: N-terminal GST; dsDNA, one strand shown. Summed up: as §1

The target of another assay is ELF4 (Homo sapiens, UniProt Q99607 1-663). The note with it: protein: recombinant; tags: N-terminal GST; dsDNA, one strand shown. Summed up:
as §1

In a further assay the target is T9, ELK4 (Homo sapiens, UniProt P28324-2 1-405).
T9 sequence: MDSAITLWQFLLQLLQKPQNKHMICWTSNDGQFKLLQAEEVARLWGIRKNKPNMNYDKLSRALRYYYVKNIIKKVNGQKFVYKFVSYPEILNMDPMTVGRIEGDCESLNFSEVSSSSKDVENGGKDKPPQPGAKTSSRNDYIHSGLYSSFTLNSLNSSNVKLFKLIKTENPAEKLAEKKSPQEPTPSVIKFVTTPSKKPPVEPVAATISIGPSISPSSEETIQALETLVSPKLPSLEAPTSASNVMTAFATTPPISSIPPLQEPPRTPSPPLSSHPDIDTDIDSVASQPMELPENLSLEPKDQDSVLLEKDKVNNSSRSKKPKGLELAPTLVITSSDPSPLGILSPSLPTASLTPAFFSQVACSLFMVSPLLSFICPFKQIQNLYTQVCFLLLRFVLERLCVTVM
The following applies: protein: recombinant; tags: N-terminal GST; dsDNA, one strand shown. Summed up: as §1

The target of the next assay is T10, ETV2 (Homo sapiens, UniProt O00321 1-342).
T10 sequence: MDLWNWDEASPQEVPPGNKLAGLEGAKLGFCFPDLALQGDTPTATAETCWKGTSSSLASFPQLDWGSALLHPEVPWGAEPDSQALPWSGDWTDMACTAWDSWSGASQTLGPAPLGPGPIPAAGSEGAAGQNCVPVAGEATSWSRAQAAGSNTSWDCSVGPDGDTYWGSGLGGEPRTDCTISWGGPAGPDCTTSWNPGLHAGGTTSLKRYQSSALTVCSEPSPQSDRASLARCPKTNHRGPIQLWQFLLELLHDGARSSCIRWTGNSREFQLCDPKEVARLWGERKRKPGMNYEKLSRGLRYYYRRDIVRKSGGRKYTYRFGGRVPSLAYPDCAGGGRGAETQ
The following applies: protein: recombinant; tags: N-terminal GST; dsDNA, one strand shown. Summed up:
as §1

The target of a further assay is T11, ELF3 (Homo sapiens, UniProt P78545 1-371).
T11 sequence: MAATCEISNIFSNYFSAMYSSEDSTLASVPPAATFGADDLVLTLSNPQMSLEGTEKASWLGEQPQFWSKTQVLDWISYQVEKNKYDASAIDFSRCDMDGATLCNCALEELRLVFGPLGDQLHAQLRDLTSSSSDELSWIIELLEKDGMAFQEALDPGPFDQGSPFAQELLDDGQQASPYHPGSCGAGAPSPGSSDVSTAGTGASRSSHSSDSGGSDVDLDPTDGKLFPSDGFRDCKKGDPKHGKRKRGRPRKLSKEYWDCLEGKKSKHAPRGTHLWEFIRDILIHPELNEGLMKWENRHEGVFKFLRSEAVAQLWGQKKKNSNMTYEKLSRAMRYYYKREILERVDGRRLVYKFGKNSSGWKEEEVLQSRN
The following applies: protein: recombinant; tags: N-terminal GST; dsDNA, one strand shown. Summed up:
as §1

The target of the next assay is ETV1 (Homo sapiens, UniProt P50549 1-477). The following applies: protein: recombinant; tags: N-terminal GST; dsDNA, one strand shown. Summed up: as §1
Sequence of ETV1 (P50549 whole entry): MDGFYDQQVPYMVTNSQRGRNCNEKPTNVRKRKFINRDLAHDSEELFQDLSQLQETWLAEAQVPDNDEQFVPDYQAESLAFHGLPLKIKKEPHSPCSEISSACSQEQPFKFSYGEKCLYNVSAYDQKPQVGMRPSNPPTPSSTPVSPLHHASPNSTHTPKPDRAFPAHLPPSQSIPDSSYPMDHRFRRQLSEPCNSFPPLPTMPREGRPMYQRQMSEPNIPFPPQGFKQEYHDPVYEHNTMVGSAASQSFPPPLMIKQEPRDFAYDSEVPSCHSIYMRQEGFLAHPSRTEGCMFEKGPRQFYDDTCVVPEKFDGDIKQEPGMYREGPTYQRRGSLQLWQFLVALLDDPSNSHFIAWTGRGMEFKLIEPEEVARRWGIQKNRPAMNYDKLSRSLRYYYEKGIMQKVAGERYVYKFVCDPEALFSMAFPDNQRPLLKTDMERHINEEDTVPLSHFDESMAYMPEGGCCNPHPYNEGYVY

Sequence of ELF4 (Q99607 whole entry): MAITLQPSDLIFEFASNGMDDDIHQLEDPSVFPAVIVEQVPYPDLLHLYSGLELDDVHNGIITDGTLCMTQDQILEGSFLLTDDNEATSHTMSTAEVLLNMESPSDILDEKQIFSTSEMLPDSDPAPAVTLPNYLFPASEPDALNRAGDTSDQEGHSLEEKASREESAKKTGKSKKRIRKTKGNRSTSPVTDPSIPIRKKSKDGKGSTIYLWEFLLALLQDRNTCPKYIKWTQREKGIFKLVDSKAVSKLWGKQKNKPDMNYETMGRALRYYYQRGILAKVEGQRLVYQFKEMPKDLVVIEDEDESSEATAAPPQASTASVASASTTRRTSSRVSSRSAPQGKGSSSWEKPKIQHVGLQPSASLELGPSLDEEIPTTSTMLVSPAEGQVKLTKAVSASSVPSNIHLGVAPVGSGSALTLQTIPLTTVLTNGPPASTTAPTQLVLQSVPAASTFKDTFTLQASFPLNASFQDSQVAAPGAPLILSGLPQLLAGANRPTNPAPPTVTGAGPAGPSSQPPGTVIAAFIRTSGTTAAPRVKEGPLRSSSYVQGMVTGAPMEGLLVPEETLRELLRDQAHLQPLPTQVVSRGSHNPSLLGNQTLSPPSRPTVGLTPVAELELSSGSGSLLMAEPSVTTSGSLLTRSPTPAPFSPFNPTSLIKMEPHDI
Sequence of ETV5 (P41161 whole entry): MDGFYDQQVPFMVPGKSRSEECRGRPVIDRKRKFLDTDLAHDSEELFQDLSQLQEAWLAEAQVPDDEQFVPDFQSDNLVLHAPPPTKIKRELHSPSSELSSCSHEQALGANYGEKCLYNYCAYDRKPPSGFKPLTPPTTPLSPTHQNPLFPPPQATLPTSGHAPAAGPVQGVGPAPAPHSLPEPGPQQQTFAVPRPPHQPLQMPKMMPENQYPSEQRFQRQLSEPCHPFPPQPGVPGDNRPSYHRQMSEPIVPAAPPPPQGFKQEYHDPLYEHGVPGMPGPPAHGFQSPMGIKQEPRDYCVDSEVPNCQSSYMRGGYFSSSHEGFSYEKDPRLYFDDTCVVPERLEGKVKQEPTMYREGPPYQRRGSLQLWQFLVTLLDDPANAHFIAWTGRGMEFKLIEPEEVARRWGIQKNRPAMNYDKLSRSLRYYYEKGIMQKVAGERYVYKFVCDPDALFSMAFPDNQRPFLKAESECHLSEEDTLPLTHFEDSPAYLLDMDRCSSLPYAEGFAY
Sequence of ELF1 (P32519 whole entry): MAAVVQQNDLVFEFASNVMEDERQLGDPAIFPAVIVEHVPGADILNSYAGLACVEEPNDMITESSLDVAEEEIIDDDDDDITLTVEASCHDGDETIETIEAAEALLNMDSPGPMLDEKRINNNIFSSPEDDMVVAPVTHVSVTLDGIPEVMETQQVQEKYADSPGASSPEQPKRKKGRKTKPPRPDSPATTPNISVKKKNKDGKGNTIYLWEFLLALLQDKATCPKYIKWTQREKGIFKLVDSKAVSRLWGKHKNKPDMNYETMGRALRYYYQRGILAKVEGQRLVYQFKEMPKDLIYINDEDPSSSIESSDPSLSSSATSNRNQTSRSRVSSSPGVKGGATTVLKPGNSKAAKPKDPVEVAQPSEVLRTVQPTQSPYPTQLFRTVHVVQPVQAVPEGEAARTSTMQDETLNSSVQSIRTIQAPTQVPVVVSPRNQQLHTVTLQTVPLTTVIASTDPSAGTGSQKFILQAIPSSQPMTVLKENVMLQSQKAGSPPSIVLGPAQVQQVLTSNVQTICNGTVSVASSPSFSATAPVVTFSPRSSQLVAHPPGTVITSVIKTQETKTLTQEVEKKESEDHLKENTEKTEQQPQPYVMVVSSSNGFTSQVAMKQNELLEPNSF

As to GTCTCT, the binding signal in the assay with FLI1 is 1.41 fold enrichment (6-mer frequency, TF over GST control); in the assay with ELK1 it was 1.26 fold enrichment (6-mer frequency, TF over GST control); in the assay with GABPA, 1.31 fold enrichment (6-mer frequency, TF over GST control); with ERG it was 1.33 fold enrichment (6-mer frequency, TF over GST control); with ELF1, 1.29 fold enrichment (6-mer frequency, TF over GST control); in the assay with EHF, 1.19 fold enrichment (6-mer frequency, TF over GST control). In addition, the binding signal with SPI1 was 1.32 fold enrichment (6-mer frequency, TF over GST control); in the assay with SPIB it was 1.25 fold enrichment (6-mer frequency, TF over GST control); with ELK3, 1.14 fold enrichment (6-mer frequency, TF over GST control); with FEV, 1.15 fold enrichment (6-mer frequency, TF over GST control); with ETV5, 1.14 fold enrichment (6-mer frequency, TF over GST control); with HSF1, 1.12 fold enrichment (6-mer frequency, TF over GST control). The binding signal is 1.33 fold enrichment (6-mer frequency, TF over GST control) with SPIC; 1.33 fold enrichment (6-mer frequency, TF over GST control) in the assay with ELF4; 1.18 fold enrichment (6-mer frequency, TF over GST control) with ELK4; 1.24 fold enrichment (6-mer frequency, TF over GST control) in the assay with ETV2; 1.11 fold enrichment (6-mer frequency, TF over GST control) with ELF3; 1.27 fold enrichment (6-mer frequency, TF over GST control) in the assay with ETV1.
